# Assay results as given in PubChem BioAssay AID999 (SRMLSC, 2007).
# Unmarked numbers belong to inactive results. Activity calls are given as the source filed them.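 Rule for the calls: active = viability at or below 21.59%, 3 SD under the median of tested compounds; inactive = the rest.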
# Assay: viability loss in PTEN-deleted cells – cell-based, validation, diverse DP compound set (AID 999);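 note: 100% = median luminescence of untreated cell control wells and 0% = no signal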
# Details: HCT116 PTEN-null viability, CellTiter-Glo, 60 h; at 10 µM; active compounds read low
row,Structure (SMILES),viability
1,CCCC[C@H]1C(=O)O[C@H](C)[C@H](NC(=O)c2cccc(NC=O)c2OC)C(=O)O[C@@H](C)[C@@H]1OC(=O)CC(C)C,93.3%
2,C[C@]12CC[C@@H](O)C[C@@H]1CC[C@@H]1[C@@H]2CC[C@]2(C)C(=O)CC[C@@H]12,98.8%
3,CCCN1CCC[C@@H]2Cc3cn[nH]c3C[C@H]21,105%
4,C[C@@H]1O[C@@H](OC2CC(O)C3(CO)C4C(CCC3(O)C2)C2(O)CCC(C3=CC(=O)OC3)C2(C)C[C@H]4O)[C@H](O)[C@H](O)[C@H]1O (some centres undefined),106%
5,CN1C[C@H](CNC(=O)OCc2ccccc2)C[C@@H]2c3cccc4c3c(cn4C)C[C@H]21,75.3%
6,CC/C(=C(\c1ccccc1)c1ccc(OCCN(C)C)cc1)c1ccccc1,35.9%
7,COC(=O)C(O)C(O)(CCC(C)C)C(=O)OC1C(OC)=CC23CCCN2CCc2cc4c(cc2C13)OCO4 (centres undefined),26.2%
8,CC(=O)O[C@H]1[C@H]2[C@@H](OC(=O)Cc3ccccc3)[C@@H](C)C[C@]2(OC(C)=O)C(=O)/C(C)=C/[C@@H]2[C@H](CC[C@@]13CO3)C2(C)C,68.9%
9,C[C@H]1CCC/C=C/C2C[C@H](O)C[C@H]2[C@H](O)/C=C/C(=O)O1 (some centres undefined),58.2%
10,O=C1C=CC(=O)C(Cl)=C1,95.1%
11,CSC(=S)NCc1c[nH]c2ccccc12,91.6%
12,NCC(CC(=O)O)c1ccc(Cl)cc1 (centres undefined),94.7%
13,OCC1CCCN2CCCCC12 (centres undefined),106%
14,CNc1ccc2oc(C[C@@H]3OC4(CC[C@@H]3C)O[C@H](C(C)C(=O)c3ccc[nH]3)[C@H](C)C[C@H]4C)nc2c1C(=O)O (some centres undefined),3.3% (active)
15,C=CCN1CC[C@]23c4c5ccc(O)c4O[C@H]2C(=O)CC[C@@]3(O)[C@H]1C5,89.3%
16,NCCc1c[nH]c2ccc(O)cc12,98.1%
17,CC(C)c1cc2c(c(O)c1O)[C@@]1(C(=O)O)CCCC(C)(C)[C@@H]1CC2,97.5%

row,Structure (SMILES),viability
1,COC1=C[C@@H]2[C@@H]3Cc4ccc(OC)c(O)c4[C@]2(CCN3C)CC1=O,96%
2,C=C(C)[C@H]1CN[C@H](C(=O)O)[C@H]1CC(=O)O,99.8%
3,O=C1CCC[C@H]2[C@@H]3CCCN4CCC[C@H](CN12)[C@H]34,105%
4,N#Cc1nn(-c2c(Cl)cc(C(F)(F)F)cc2Cl)c(N)c1S(=O)C(F)(F)F (centres undefined),85.6%
5,CCCCCCCCCCCCCC(=O)O[C@@H]1[C@@H](C)[C@@]2(O)[C@@H](C=C(CO)C[C@]3(O)C(=O)C(C)=C[C@@H]23)[C@@H]2C(C)(C)[C@]12OC(C)=O,53.1%
6,CCN1C[C@@]2(COC)C3[C@@H](OC)[C@H]4C1[C@@]3(C1C[C@]3(O)C(OC)[C@H](O)[C@@]4(OC(C)=O)C1[C@H]3OC(=O)c1ccccc1)[C@H](OC)C[C@H]2O (some centres undefined),89.3%
7,CN(C)[C@@H]1C(=O)C(C(N)=O)=C(O)[C@@]2(O)C(=O)C3=C(O)c4c(O)cccc4[C@@](C)(O)C3CC12 (some centres undefined),97.1%
8,Nc1ccncc1,100%
9,CC[C@@]1(O)C(=O)OCc2c1cc1n(c2=O)-c2cc3ccccc3nc2C1,24.7%
10,N#CC(C#N)=Cc1cc(O)c(O)c([N+](=O)[O-])c1,106%
11,COC[C@H]1OC(=O)c2coc3c2[C@@]1(C)C1=C(C3=O)C2CCC(=O)[C@@]2(C)C[C@H]1OC(C)=O (some centres undefined),78.4%
12,CC1=C2[C@H]3OC(=O)[C@@H](C)[C@@H]3CC[C@@]2(C)C=CC1=O,95.7%
13,O[C@H]1[C@H](O)[C@@H](O)CN2CC[C@H](O)[C@H]12,97.8%
14,N#CC(C#N)=Cc1ccc([N+](=O)[O-])c(O)c1,108%
15,C[C@@H]1CC[C@H]2[C@@H](C)C(=O)O[C@@H]3OC4(C)CC[C@@H]1[C@]32OO4,71.5%
16,CC(C)(C)[C@]1(O)C[C@@H]2OC(=O)CC23C(=O)O[C@@H]2OC(=O)[C@H](O)C231 (some centres undefined),93.3%
17,O=C1C=C2C=C[C@@H]3C[C@@]2(O1)[C@H]1CCCCN31,79.4%
